Experimental findings from PubChem BioAssay (NCI) are described below.

Molecules are shown by their SMILES. Compounds without any hit were thinned out: in the full panel of roughly 83,000, 20% have a hit.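 Method: cells in 96-well plates; compound added at one concentration; 48 h incubation; percent growth measured; values under 10 scored active.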 Unmarked numbers belong to inactive results. Active and inactive are the calls of the source.

Holding throughout (assay): NCI-60 one-dose screen, 48 h (100 = growth as untreated, 0 = no growth, -100 = all killed)
Conditions in all cases: 10 µM unless noted

In assay [1] the test system is NCI-H23 lung.
In assay [2] the test system is NCI-H226 lung.
In assay [3] the test system is NCI-H322M lung.
The subject of assay [4] is HOP-62 NSCLC.
Assay [5] relates to NCI-H460 lung.
In assay [6] the test system is HOP-92 NSCLC.
Assay [7] deals with NCI-H522 lung.
The subject of assay [8] is A549/ATCC NSCLC.
Assay [9] concerns 786-0 renal.
Assay [10] deals with COLO 205 colon.
Assay [11] deals with DU-145 prostate.
The test system of assay [12] is K-562 leukemia.
Assay [13] concerns MALME-3M melanoma.
The subject of assay [14] is MDA-MB-231 breast.
In assay [15] the test system is RXF 393 renal.
Assay [16] concerns SF-268 CNS.
For assay [17], the system named is SF-539 CNS.
Assay [18] has as its system UACC-257 melanoma.
Assay [19] relates to M14 melanoma.

For the compound `CCC(=O)OC1=CN2C(=NC(c3ccc(N)cc3)=CC2c2cc(OC)c(OC)c(OC)c2)S1` (centres undefined), the growth in assay [1] is 84.8%; in assay [2], 75%; in [3], 63%; in assay [4], 48.1%; in [5], 16.7%; in assay [6], 48.4%. For the same compound, the growth was 40.6% in assay [7]; 39.2% in assay [8]; 72.1% in assay [9]; 47% in assay [10]; -16.6% (active) in assay [11]; 6.1% (active) in assay [12]. The growth is 63.7% in [13]; 67.1% in assay [14]; 35.1% in [15]; 60.8% in [16]; 43.8% in [17]; 37.1% in [18]. The growth in assay [19] is 52.5%.

Regarding `O=C(Nc1cccc(-n2cc(-c3ccncc3)c(-c3ccc(Cl)c(O)c3)n2)c1)Nc1ccc(Cl)c(C(F)(F)F)c1`, the growth in assay [1] is -25.8% (active); in assay [2], 3.43% (active); in assay [3] it was 24.7%; in assay [4] it was -17% (active); in [5], -43.7% (active); in [6], -30.7% (active). The growth in assay [7] was -30% (active); in [8], -21.3% (active); in assay [9], 4.7% (active); in assay [10], -60.2% (active); in assay [11], -17% (active); in assay [12], -20.8% (active). The growth was -16.6% (active) in [13]; -36.4% (active) in assay [14]; -76% (active) in [15]; -34.5% (active) in [16]; -26.1% (active) in [17]; -54% (active) in assay [18]. For the same compound, in [19], the growth was -25.5% (active).

`COc1ccc(OC)c(C2OC(c3ccc4ccccc4c3O)=NN2C(C)=O)c1` (centres undefined): the growth in [1] is 80%; in [2], 87.1%; in [3], 77.5%; in assay [4], 65.4%; in assay [5], 43%; in assay [6] it was 54.4%. The growth is 35.6% in assay [7]; 56.5% in assay [8]; 81.9% in assay [9]; 77.1% in assay [10]; 77.8% in assay [11]; 31.3% in assay [12]. Further, the growth in [13] was 43.8%; in assay [14], 91.1%; in assay [15] it was 53.1%; in assay [16], 80.3%; in assay [17], 65.5%; in assay [18], 57.6%. Further, the growth in assay [19] is 54.6%.

`COc1ccc(C2C=C(c3ccc(Cl)cc3)N=C3SC=C(C)N32)c(Br)c1` (centres undefined): the growth in [1] is 50.1%; in assay [2], 59.5%; in assay [3] it was 55.2%; in assay [4], 30.5%; in assay [5], 13.4%; in assay [6] it was 95.6%. In addition, the growth in [7] is 23%; in [8], 36.9%; in assay [9], 47.2%; in assay [10], 18.6%; in [11], -31.5% (active); in assay [12], 5.84% (active). Besides, the growth is 43.6% in assay [13]; 58.2% in [14]; -7.69% (active) in [15]; 43.4% in assay [16]; 37.3% in assay [17]; 39.4% in assay [18]. In assay [19], the growth was 28.3%.

As to `COc1cc(-c2nn(-c3cccc(NC(=O)c4ccc(N5CCOCC5)c(C(F)(F)F)c4)c3)cc2-c2ccncc2)ccc1Cl`, the growth in [1] was 15.6%; in assay [2], 42.5%; in assay [3], 54.2%; in assay [4], 29.5%; in assay [5], 5.02% (active); in [6], 11.5%. The growth in assay [7] was 0.2% (active); in assay [8], 3.58% (active); in assay [9] it was -3.26% (active); in [10], -43.4% (active); in assay [11], 10.9%; in assay [12], 1.22% (active). Moreover, the growth in assay [13] is 36.2%; in assay [14] it was -25.2% (active); in assay [15], -45.2% (active); in assay [16], 22.5%; in [17] it was -68.9% (active); in [18], 24.3%. Further, the growth in assay [19] is 1.42% (active).

On to `O=C(/C=C/c1c[nH]c2ccccc12)c1ccc(O)c(CN2CCN(c3ccc(F)cc3)CC2)c1`, for which the growth was 99.8% in assay [1]; 100% in [2]; 103% in assay [3]; 95.9% in [4]; 106% in assay [5]; 95.5% in [6]. Also, the growth in [7] was 102%; in assay [8] it was 99.5%; in [9], 103%; in assay [10], 109%; in [11], 107%; in assay [12], 103%. The growth in [13] was 101%; in assay [14] it was 98.7%; in assay [15], 108%; in assay [16], 94%; in assay [17], 98.3%; in assay [18], 115%. Further, the growth in [19] is 99.4%.
